From PubChem BioAssay
Only some compounds are listed: those with a hit (about 3.6% of all), similar ones and a draw of the others.
mHTT CaM bind – disrupts binding of mutant huntingtin to calmodulin | AID 1671202 | P42858 | 190,000 tested, 3.6% active | inhibition, % at 15 µM | AlphaScreen His-mHTT/GST-CaM binding, luminescence;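 note: 0% = both proteins with DMSO and 100% = one protein alone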
Target sequence (P42858 whole entry, looked up, stated change not applied): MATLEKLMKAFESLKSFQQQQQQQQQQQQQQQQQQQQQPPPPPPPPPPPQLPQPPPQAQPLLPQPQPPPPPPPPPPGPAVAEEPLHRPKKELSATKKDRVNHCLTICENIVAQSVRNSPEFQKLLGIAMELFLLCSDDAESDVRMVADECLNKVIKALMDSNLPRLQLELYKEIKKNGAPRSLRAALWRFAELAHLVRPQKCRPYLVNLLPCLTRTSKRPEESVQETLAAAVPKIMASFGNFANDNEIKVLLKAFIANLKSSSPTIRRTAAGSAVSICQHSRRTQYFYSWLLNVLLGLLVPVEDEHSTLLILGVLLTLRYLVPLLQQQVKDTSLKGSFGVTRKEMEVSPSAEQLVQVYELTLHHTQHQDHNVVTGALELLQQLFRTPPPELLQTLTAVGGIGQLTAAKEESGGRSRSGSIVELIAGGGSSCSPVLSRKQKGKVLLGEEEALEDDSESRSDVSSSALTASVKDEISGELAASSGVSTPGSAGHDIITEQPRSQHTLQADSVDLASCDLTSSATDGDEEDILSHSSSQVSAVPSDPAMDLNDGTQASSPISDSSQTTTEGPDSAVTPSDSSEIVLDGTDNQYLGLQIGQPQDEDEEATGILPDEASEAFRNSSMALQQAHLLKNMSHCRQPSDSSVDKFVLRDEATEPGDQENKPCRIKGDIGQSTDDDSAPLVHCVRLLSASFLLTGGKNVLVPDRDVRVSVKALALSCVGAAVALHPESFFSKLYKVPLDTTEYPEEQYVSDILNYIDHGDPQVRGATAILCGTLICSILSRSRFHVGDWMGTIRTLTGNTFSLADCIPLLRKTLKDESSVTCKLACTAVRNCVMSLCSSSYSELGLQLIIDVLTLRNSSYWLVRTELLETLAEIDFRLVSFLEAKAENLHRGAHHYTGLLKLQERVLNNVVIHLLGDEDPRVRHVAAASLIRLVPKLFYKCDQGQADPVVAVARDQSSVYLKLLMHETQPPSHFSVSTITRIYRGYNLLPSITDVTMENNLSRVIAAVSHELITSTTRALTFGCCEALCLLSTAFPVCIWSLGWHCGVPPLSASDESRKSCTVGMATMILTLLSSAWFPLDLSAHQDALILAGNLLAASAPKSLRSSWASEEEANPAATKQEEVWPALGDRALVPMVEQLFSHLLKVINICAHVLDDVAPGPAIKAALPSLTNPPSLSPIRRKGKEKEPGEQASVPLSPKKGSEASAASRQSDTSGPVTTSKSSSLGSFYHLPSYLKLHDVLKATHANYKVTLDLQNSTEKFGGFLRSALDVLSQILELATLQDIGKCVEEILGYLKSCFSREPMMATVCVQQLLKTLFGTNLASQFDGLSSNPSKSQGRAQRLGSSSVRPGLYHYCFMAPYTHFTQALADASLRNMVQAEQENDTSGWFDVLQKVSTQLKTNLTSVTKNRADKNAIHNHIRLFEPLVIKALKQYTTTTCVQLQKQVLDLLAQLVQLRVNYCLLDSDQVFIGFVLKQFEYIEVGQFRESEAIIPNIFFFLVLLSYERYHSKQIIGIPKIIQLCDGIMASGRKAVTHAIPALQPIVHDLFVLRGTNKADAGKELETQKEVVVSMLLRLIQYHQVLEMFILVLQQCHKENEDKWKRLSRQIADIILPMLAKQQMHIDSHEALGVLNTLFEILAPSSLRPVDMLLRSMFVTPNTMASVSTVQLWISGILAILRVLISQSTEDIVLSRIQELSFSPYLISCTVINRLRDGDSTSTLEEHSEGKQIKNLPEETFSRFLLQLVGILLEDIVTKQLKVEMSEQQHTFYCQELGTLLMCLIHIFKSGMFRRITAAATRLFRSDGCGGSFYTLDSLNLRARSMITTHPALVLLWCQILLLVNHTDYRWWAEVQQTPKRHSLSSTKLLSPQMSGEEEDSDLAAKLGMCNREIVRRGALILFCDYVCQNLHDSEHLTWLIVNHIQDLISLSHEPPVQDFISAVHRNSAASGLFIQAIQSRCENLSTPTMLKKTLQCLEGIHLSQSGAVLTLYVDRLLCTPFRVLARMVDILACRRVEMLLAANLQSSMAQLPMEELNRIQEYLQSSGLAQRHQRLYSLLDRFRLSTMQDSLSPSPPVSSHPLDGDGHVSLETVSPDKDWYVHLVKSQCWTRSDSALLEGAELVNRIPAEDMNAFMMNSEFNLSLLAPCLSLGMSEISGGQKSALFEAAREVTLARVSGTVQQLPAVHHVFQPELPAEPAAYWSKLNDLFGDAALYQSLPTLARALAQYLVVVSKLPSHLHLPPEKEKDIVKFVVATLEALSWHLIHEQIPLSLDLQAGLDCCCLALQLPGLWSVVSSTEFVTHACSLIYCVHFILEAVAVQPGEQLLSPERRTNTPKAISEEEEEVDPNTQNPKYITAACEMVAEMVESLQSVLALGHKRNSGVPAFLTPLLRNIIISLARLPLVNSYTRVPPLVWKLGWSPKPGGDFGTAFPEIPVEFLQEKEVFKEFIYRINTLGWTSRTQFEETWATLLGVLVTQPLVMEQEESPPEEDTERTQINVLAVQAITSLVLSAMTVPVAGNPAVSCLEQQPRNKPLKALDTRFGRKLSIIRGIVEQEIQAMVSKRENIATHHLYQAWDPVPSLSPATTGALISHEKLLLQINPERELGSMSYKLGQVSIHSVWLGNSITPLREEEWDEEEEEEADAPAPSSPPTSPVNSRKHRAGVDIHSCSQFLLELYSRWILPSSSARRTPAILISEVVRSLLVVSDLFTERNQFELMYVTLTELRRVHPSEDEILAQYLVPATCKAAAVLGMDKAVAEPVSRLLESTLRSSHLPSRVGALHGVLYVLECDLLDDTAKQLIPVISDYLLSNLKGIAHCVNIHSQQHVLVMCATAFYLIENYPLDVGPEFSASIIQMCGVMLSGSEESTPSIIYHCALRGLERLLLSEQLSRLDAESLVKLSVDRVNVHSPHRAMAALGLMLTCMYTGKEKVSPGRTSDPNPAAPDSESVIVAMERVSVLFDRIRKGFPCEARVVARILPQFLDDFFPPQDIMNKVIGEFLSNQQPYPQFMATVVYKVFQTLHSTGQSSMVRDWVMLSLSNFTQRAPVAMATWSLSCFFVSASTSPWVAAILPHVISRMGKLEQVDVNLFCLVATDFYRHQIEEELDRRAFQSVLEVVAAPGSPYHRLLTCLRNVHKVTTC
Pf apPOL block – Pf-apPOL DNA polymerase inhibition; Recombinant Pf-apPOL, molecular beacon fluorescence, 1.5 h; inhibition, % at 10 µM; 210,000 tested, 0.25% active; AID 1794808
An asterisk follows results filed as active; nt = no result given; ! = not confirmed by another sample. Cut-off read from the data, not from the text of the source: active = inhibition above about 50%; inactive = the rest.

SMILES | mHTT CaM bind | Pf apPOL block
O=C(NC1CCN(c2ncnc3c2CCC3)C1)c1cccs1 (centres undefined) | 12.0 | -1.6
COc1ccc(-c2cc(C(=O)NC(C)C)no2)cc1OC | 2.0 | -1.0
CCN(CC)c1ccc(-c2noc(CN3CCN(c4ncccn4)CC3)n2)cn1 | 11.3 | -13.1
O=C(CCCc1ccccc1)Nc1ccc2c(c1)CCC(=O)N2 | 15.8 | -1.6
CC1(C)CC(=O)C2=C(C1)Nc1nc(-c3ccc(O)cc3)nn1C2c1ccccc1 (centres undefined) | -8.5 | -0.4
Cc1cccc(C)c1-c1cncc(C(=O)NC2CC2)c1 | -1.6 | 1.0
COc1cc(OC)c(NC(=O)C2CCCN(c3nccc4sccc34)C2)cc1Cl (centres undefined) | 45.1 | -4.6
N=c1n(CCO)c2ccccc2n1Cc1ccc(Cl)c(Cl)c1 | 12.8 | -8.0
Cn1c(COc2ccccc2)nn(C2c3ccccc3Oc3ccccc32)c1=S | 54.3* | nt
Cc1ccc(NC(=O)O[C@@H]2C[C@H]3C[C@@H]2[C@H]2CCCCN2C3)cc1 | -4.7 | -1.8
CC/C(=C\c1ccccc1)c1cccc2oc3ccccc3c12 | -11.6 | 1.4
Fc1ccc(C2CC(c3ccc(Cl)cc3)Nc3ncnn32)cc1 (centres undefined) | 58.0* | 2.9
CSc1cc(-c2cccs2)[nH]c(=O)c1C#N | nt | -4.0
COc1cc(OC)cc(C(=O)Nc2cc(C)c(Cl)cc2OC)c1 | -2.8 | -10.7
O=C(Nc1ccc(F)cc1)C1CN(C(=O)c2ccccc2)CC12CCCC2 (centres undefined) | -2.8 | -4.5
CCCn1c2ccccc2c2nnc(SCN3C(=O)c4ccccc4C3=O)nc21 | 3.0 | -4.1
Cc1ccc(NC(=O)C2CCN(c3ccc(C)c(F)c3)C2=O)cc1C (centres undefined) | -3.7 | -2.2
Cc1cc(C(=O)Nc2ccc3c(c2)CN(C(=O)C(C)C)CC3)c(C)o1 | -5.5 | -5.7
CCOc1ccc(-c2csc(=Nc3ccccc3)n2CCN2CCOCC2)cc1 | 22.0 | -3.1
COc1ccc(CNC(=O)c2nc(-c3ccc(C)cc3)n3c2CCCCC3)cc1 | 54.2* | -2.1
COc1ccc2cc(C(=O)NC(C)=O)c(=Nc3ccc(C#N)cc3)oc2c1 | 0.0 | 64.9*
COc1ccc(CCNS(=O)(=O)c2ccc3[nH]c4c(c3c2)CCCC4)cc1OC | 47.0 | -3.5
COc1ccc(Br)cc1C1C(C(=O)Nc2ccc(Cl)cc2)=C(C)Nc2ncnn21 (centres undefined) | 60.0* | -3.3
CC1=NN(c2ccc(Br)cc2)C(=O)/C1=C/c1ccc(-c2ccc3c(c2)C(=O)NC3=O)o1 | 6.0 | -1.3
O=S(=O)(NCCCCCc1nc2ccccc2[nH]1)c1ccc(Cl)c(Cl)c1 | 66.0* | -4.1
SMILES | mHTT CaM bind | Pf apPOL block
O=C(NCCS(=O)(=O)N1CCN(c2ccccn2)CC1)c1ccco1 | -3.1 | -1.3
COc1ccc(CCNC(=O)C2CCCNC2=O)cc1OC (centres undefined) | -4.0 | -19.3
COc1ccc(-c2noc(C3CCCN3C(=O)c3cnccn3)n2)cc1 (centres undefined) | -2.9 | -6.6
O=C(NCc1cccc(Cl)c1)c1cc2n(n1)CCCN(Cc1ccccc1)C2=O | -6.7 | 0.7
O=C(NO)C12CCCC(CCC1)C2 | -2.1 | 0.5
O=C(NC1CC1)c1cc2c(s1)CCN(C(=O)c1ccc(F)cc1)C2 | -1.6 | -3.0
Cc1ccc(C)c(C(=O)N2CCC3(CC2)NC(=O)N(Cc2ccc(Cl)cc2)C3=O)c1 | 44.3 | -0.6
Cc1cccc(N2CCN(C(=O)c3ccc(N4CCNC(c5ccccc5)C4)nc3)CC2)c1 (centres undefined) | 64.8* | -4.2
O=C(c1ccc(OCC2CCCN(C(=O)c3cc(F)ccc3F)C2)cc1)N1CCOCC1 (centres undefined) | -13.4 | -4.7
COc1ccc(OC)c(NC(=O)c2cc3c(n2C)CCN(Cc2ccc(C)cc2)C3)c1 | 78.3* | -4.8
Cn1nc(COCc2ccccc2)c2c1CCN(C(=O)COc1ccccc1)C2 | -4.0 | -11.6
O=C(Nc1cccc(N=Cc2cc(Cl)cc([N+](=O)[O-])c2O)c1)c1ccco1 | 68.0* | 2.2
Cc1cc(C(=O)N(CCc2cccs2)Cc2cccnc2)c(C)o1 | -5.3 | -8.2
OC(CN1CCOCC1)Cn1c2ccc(Br)cc2c2cc(Br)ccc21 (centres undefined) | 91.0* | -14.3
CCc1ccc(OCC(=O)NCc2ccc(F)cc2)cc1 | -17.7 | -3.3
COc1ccc(CCNC(=O)c2nc(-c3cccc(F)c3)n3c2CCCCC3)cc1OC | 50.6* | 4.7
COc1cc(C2C=C(c3ccc(Cl)cc3)Nc3ncnn32)cc(OC)c1OC (centres undefined) | 76.0* | 0.4
O=C(COc1ccccc1F)N1CCC(COCc2ccccc2)CC1 | -16.3 | -6.6
COC(=O)c1ccc(C(=O)Nc2ccc(CC(=O)NC3CC3)cc2)cc1 | -11.6 | -1.7
N#Cc1cc2c(N)c(C(=O)Nc3ccccc3Oc3ccccc3)sc2nc1N | 81.0* | -1.3
CCN(CC)C(=O)c1cn2ccnc(-c3ccccc3)c2n1 | -2.2 | 8.4
O=[N+]([O-])c1ccc(N=Cc2nc(-c3ccccc3)oc2O)cc1 | 2.0 | 15.6
O=C(CCC(=O)NNC(=O)C1CC1)NNC(=O)C1CC1 | -7.0 | nt
CCOc1ccccc1C(=O)n1cc(Cl)cn1 | -5.0 | 97.7*!
NC(=O)C1(N2CCCCC2)CCN(C(=O)c2cccn3c(=O)c4ccccc4nc23)CC1 | 17.0 | -1.5
SMILES | mHTT CaM bind | Pf apPOL block
O=[N+]([O-])c1ccc(S(=O)(=O)n2cccn2)cc1 | 8.0 | 12.7
O=[N+]([O-])c1cccnc1N1CCOCC1 | -6.0 | -8.4
CC1(C)CC(=O)C2=C(C1)N=C1c3ccccc3C(=O)C1C2c1cccc(Cl)c1 (centres undefined) | 64.0* | -1.8
Cc1ccc2c(c1)c1cccc3c1n2CCN3CCC(N)=O | 68.9* | -4.3
CC(C)(C)c1ccc(CSC2=Nc3ccccc3C3=NCC(=O)N23)cc1 | 27.0 | -1.4
CCCC1CCC2(CCCN2CCOC(=S)Nc2ccccc2Cl)CC1 (centres undefined) | -8.4 | -9.4
COc1cc(OC)cc(C(=O)N2CCCN(C3CCN(Cc4ccccc4)C3=O)CC2)c1 (centres undefined) | 24.7 | 4.3
Cc1nc(C)c(-c2nnc(NC(=O)CCS(=O)(=O)c3ccccc3)o2)s1 | 19.0 | 4.6
COc1ccc(OC)c(NC(=O)c2c(NCc3ccncc3)sc3c2CCC(C)C3)c1 (centres undefined) | 72.0* | -17.8
OC(COc1ccc(C2CCCCC2)cc1)CN1CCCCC1 (centres undefined) | -0.2 | -1.1
CC(=O)N1N=C(c2ccc([N+](=O)[O-])cc2)CC1c1ccccc1 (centres undefined) | 15.0 | -4.4
N#CC1=C(S)NC2=C(C(=O)CCC2)C1Cc1ccccc1 (centres undefined) | 59.0* | -6.1
O=C(CCNc1cccc(F)c1)c1cccc([N+](=O)[O-])c1 | 16.0 | 2.8
Cc1[nH]nc2nc(SCC(=O)NCc3ccco3)n(-c3cccc(Cl)c3)c(=N)c12 | 50.0* | -0.8
